Results filed as inconclusive are left out. A number with no mark means an inactive call. The call rests on the fitted dose curve; in most records, active means well fitted cell-killing curve with a large enough effect in the repeat runs (not every such curve was filed as active); inconclusive means weak or mixed curves, or effect the other way; inactive means no such curve, though single readings can be large or run the other way.
On the % scale 0 is the no-effect control and ±100 the full control effect.

This assay is described as follows: qHTS assay to identify small molecule antagonists of the farnesoid-X-receptor (FXR) signaling pathway - cell viability counter screen (AID 743221). Further: nearly all actives have a fitted effect of over 50% in size. The following applies: FXR-bla HEK293T viability, CellTiter-Glo luminescence, 16 h; series mostly up to 62.6 µM; activity change, negative = cytotoxicity: at the top concentration. From the text: National Center for Advancing Translational Sciences [NCATS]
NIH Chemical Genomics Center [NCGC]
U.S. Environmental Protection Agency [EPA]
National Institutes of Environmental Health Sciences [NIEHS]
National Toxicology Program [NTP]
U.S. Food and Drug Administration [FDA]
The farnesoid-X-receptor (FXR), a nuclear hormone receptor, is highly expressed in liver, intestine, kidney and adrenal cortex. Natural ligands of FXR are the bile acids (Cholic acid, Chenodeoxy cholic acid etc). FXR is an important regulator of diverse metabolic pathways, including the bile acid homeostasis, lipid and glucose metabolisms. FXR regulates the expression of target genes by binding either as a monomer or as a heterodimer with the retinoid X receptor (RXR). Numerous studies have reported that FXR exerts protective function during cholestasis, diabetes, liver regeneration, and cancer. To identify compounds that inhibit FXR signaling, GeneBLAzer FXR-UAS-bla HEK 293T cell line (Invitrogen, Carlsbad, CA) containing a beta-lactamase reporter gene under the control of a UAS response element was used to screen the Tox21 10K compound library. The cytotoxicity of the Tox21 compound library against the FXR-bla cell line was tested in parallel by measuring the cell viability using CellTiter-Glo assay in the same wells.
Tox21 Assay Protocol Summary:
FXR-bla cells were dispensed at 5000 cells/5uL/well in 1536-well black wall/clear bottom plates using a Multidrop Combi (Thermo Fisher Scientific, Waltham, MA) dispenser. After the assay plates were incubated at 37 C and 5% CO2 for 5 h, 23 nL of compounds dissolved in DMSO, positive controls or DMSO only was transferred to the assay plate by a Pintool station (Kalypsys, San Diego, CA), followed by addition of 1 uL Chenodeoxycholic acid (50 uM, final concentration in the wells). The assay plates were incubated at 37C for 16 h. After 1 uL of LiveBLAzerTM B/G FRET substrate was added using a Bioraptr Flying Reagent Dispenser (FRD) workstation (Beckman Coulter, Indianapolis, IN), the plates were incubated at room temperature for 2 h, and fluorescence intensity was measured by an Envision plate reader (PerkinElmer, Shelton, CT). For cell viability readout that measures cytotoxicity, 4uL/well of CellTiter-Glo reagent was added into the assay plates using a Bioraptr FRD. After 30 min incubation at room temperature, the luminescence intensity in the plates was measured using a ViewLux plate reader (PerkinElmer).
For `Cc1ccc(NC(N)=O)cc1`, the “activity change, negative = cytotoxicity” value is -8.19% [at 81.1 µM].

In the case of `CCCCN(CCCC)CCCCCCN(CCCC)CCCC`, the “activity change, negative = cytotoxicity” value was 1.34%.

As for `COC(C)(C)CC(C)=O`, the “activity change, negative = cytotoxicity” value is 12.9%.

In the case of `C=CCCCCCCCCCCCCCC`, the “activity change, negative = cytotoxicity” value was -4.84% [at 29.1 µM].

As for `CCOC(=O)CN1CCCC1=O`, the “activity change, negative = cytotoxicity” value was -4.22%.

`CCOC(=O)[C@H](CCc1ccccc1)N[C@H]1CS[C@H](c2cccs2)CN(CC(=O)O)C1=O`: the “activity change, negative = cytotoxicity” value was 13.9%.

As for `NCC1CCC(C(=O)Oc2ccc(CCC(=O)O)cc2)CC1` (stereo not given), the “activity change, negative = cytotoxicity” value is 13.3%.

For the compound `CC(C)(C)NCC(O)COc1cccc2c1CCC(=O)N2` (stereo not given), the “activity change, negative = cytotoxicity” value was 18.7%.

Regarding `O=C(O)CCCCCCCCCC(=O)O`, the “activity change, negative = cytotoxicity” value was 8.55%.

On to `COc1ccc2cc(CCC(C)=O)ccc2c1`, for which the “activity change, negative = cytotoxicity” value is 10.6%.

For the compound `O=C1c2ccccc2C(=O)N1CO`, the “activity change, negative = cytotoxicity” value is -1.7% [at 81.1 µM].

Turning to `CCCCN=C(N)N=C(N)N`, the “activity change, negative = cytotoxicity” value is -0.723%.

Take `CC(C)(C)c1ccc(N)cc1`: the “activity change, negative = cytotoxicity” value is 3.38%.

As for `C[C@@H]1CCC[C@H](C)N1CCCC(O)(c1ccccc1)c1ccccn1` (stereo not given in full), the “activity change, negative = cytotoxicity” value was -0.673%.

As to `COc1cc(C(=O)NC2CCCNC2)cc(OC)c1OC` (stereo not given), the “activity change, negative = cytotoxicity” value was -1.03%.

For the compound `NNC(=O)CCCCC(=O)NN`, the “activity change, negative = cytotoxicity” value was -3.39%.

In the case of `CC(=O)Nc1ccc(OCCOCCOc2ccc(NC(C)=O)cc2)cc1`, the “activity change, negative = cytotoxicity” value was -4.07%.

Regarding `NS(=O)(=O)c1cc2c(cc1C(F)(F)F)NCNS2(=O)=O`, the “activity change, negative = cytotoxicity” value is -10.6%.

Regarding `CC(C)(C)C(=O)NCCCC(=O)O`, the “activity change, negative = cytotoxicity” value was -4.95%.

`CC1=C(O)C(=O)CO1`: the “activity change, negative = cytotoxicity” value is -2.23%.

Regarding `C[C@@H]1CC[C@@]2(OC1)O[C@H]1C[C@H]3[C@@H]4CC[C@H]5C[C@@H](O)CC[C@]5(C)[C@H]4CC(=O)[C@]3(C)[C@H]1[C@@H]2C`, the activity change, negative = cytotoxicity is 4.76% [at 5.95 µM].

As to `Cc1ccccc1OCC(=O)O`, the “activity change, negative = cytotoxicity” value is -3.29%.

Turning to `Cc1cccc(N)n1`, the “activity change, negative = cytotoxicity” value was 6.33% [at 81.1 µM].

On to `C/C(=N\O)c1ccc(OCC(=O)N2CCCCC2)cc1`, for which the “activity change, negative = cytotoxicity” value is -19.7%.

Take `CCC(C)SSC(C)CC` (stereo not given): the “activity change, negative = cytotoxicity” value is 3.08%.

Turning to `O=C(OOC(=O)c1ccccc1)c1ccccc1`, the “activity change, negative = cytotoxicity” value was 14%.

For `CC(CN1CC(=O)NC(=O)C1)N1CC(=O)NC(=O)C1` (stereo not given), the “activity change, negative = cytotoxicity” value was 0.406%.

In the case of `CCCCCCCCCCCCCCCC/C=C/C1CC(=O)OC1=O` (stereo not given), the “activity change, negative = cytotoxicity” value is -1.58%.

As to `O=C(c1ccccc1)c1cccc(O)c1`, the “activity change, negative = cytotoxicity” value was -0.0426% [at 81.1 µM].

On to `N=C(N)S(=O)O`, for which the “activity change, negative = cytotoxicity” value is 12.9%.

For `O=C(O)P(=O)(O)O`, the “activity change, negative = cytotoxicity” value was -2.57%.

As to `C[C@]12C=CC(=O)C=C1[C@@H](F)C[C@@H]1[C@@H]2[C@@H](O)C[C@@]2(C)[C@H]1CC[C@]2(O)C(=O)CO`, the “activity change, negative = cytotoxicity” value was 4.98%.

On to `CCC(C)c1nccnc1OC` (stereo not given), for which the “activity change, negative = cytotoxicity” value was 18.7%.

With `CCCCC(O)/C=C(C)/C=C/C=C/C(=O)N1CCCC1=O` (stereo not given), the “activity change, negative = cytotoxicity” value was 9.15%.

On to `CCOC(=O)CC`, for which the “activity change, negative = cytotoxicity” value was 5.67%.

Take `O=Cc1ccccc1S(=O)(=O)O`: the “activity change, negative = cytotoxicity” value was 12.6%.

Turning to `O=CN1CCCCC1`, the “activity change, negative = cytotoxicity” value was 2.84%.

`CC1(C)C(=O)C(C)(C)C1=O`: the “activity change, negative = cytotoxicity” value is 7.88%.

On to `CCCCCCCCCCCCCCCC(=O)OC`, for which the “activity change, negative = cytotoxicity” value was -13.6% [at 29.1 µM].

On to `CCNC(=O)C(C)OC(=O)Nc1ccccc1` (stereo not given), for which the “activity change, negative = cytotoxicity” value is -1.38%.

(Values after PubChem BioAssay (Tox21).)
